From PubChem BioAssay AID652115 (Broad Institute, 2013)
Where “and” joins values, the source holds several entries; their conditions need not be identical. Equal entries are not always repeated. Out of some 330,000 compounds screened, about 3,800 (1.2%) were called active. The sample holds actives, similar compounds and a random draw of the others, so the mix is not that of the screen. Cut-off read from the data, not from the text of the source: active = inhibition above about 15%; inconclusive = no clear call, values can overlap the other calls; inactive = below that. Some compounds were tested as several samples or in several runs, with calls that do not always agree.

These compounds were tested against NAD-dependent protein deacylase sirtuin-5, mitochondrial (Homo sapiens) (UniProt Q9NXA8) (assay: blockers of sirtuin-5 deacylase activity – biochemical, fluorescence imaging, single point, set 5, primary screen (AID 652115)). Conditions: Purified SirT5, succinyl-peptide AMC, trypsin-coupled fluorescence; at 15 µM; stronger effect = higher value.
NAD-dependent protein deacylase sirtuin-5, mitochondrial (Homo sapiens), sequence (Q9NXA8 whole entry, looked up): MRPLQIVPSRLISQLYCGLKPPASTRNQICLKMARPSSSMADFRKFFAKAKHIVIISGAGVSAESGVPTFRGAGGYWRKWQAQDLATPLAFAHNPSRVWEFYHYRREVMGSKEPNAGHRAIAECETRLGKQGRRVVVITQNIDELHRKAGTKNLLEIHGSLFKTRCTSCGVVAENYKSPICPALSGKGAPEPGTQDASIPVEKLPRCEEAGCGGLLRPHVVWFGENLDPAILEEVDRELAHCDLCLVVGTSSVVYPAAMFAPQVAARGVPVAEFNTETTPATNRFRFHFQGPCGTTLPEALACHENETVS
`COc1ccccc1C(=O)NCc1nnc(SC(C)C(=O)Nc2nccs2)n1C` (stereo not drawn) was tested, and the inhibition was -2% (inactive).
For `COc1cccc(S(=O)(=O)N(C)C[C@H]2Oc3cc(C#CCN(C)C)ccc3S(=O)(=O)N([C@H](C)CO)C[C@H]2C)c1`, the inhibition was 2.32% (inactive).
With `CCN(CC(=O)NCCc1ccccc1)S(=O)(=O)c1ccccc1` the inhibition was 13.5% (inactive).
For `C/C=C/c1ccc([C@H]2[C@@H](CO)N(C(=O)C3CC3)[C@@H]2CNC(=O)NC(C)C)cc1`, the inhibition was -3.13% (inactive).
For `CN1C(=O)c2cc(NC(=O)c3cscn3)ccc2OC[C@@H]2O[C@H](CC(=O)N3CCCCC3)CC[C@H]21`, the inhibition was 10.6% (inactive).
In the case of `C[C@@H]1CN([C@H](C)CO)C(=O)c2cccc(NC(=O)Nc3ccccc3)c2O[C@@H]1CN(C)C(=O)NC1CCCCC1`, the inhibition is reported as 3.35% (inactive).
`CCCNC(=O)N1CC(=O)N2[C@H](CO)[C@@H](c3ccc(-c4ccc(F)cc4)cc3)[C@H]2C1` was tested, and the inhibition was 4.11% (inactive).
For `CCC(=O)N1[C@@H]2c3ccc(-c4ccc(F)cc4)c(=O)n3C[C@H]1[C@H](CO)[C@H]2C(=O)N(C)C`, the inhibition was -32.2% (inactive).
With `CC(C)CC#Cc1ccc2c(c1)O[C@@H](CN(C)C(=O)c1ccccc1F)[C@H](C)CN([C@H](C)CO)S2(=O)=O` the inhibition was 6.8% (inactive).
For `CC(C)CC#Cc1cnc2c(c1)C(=O)N([C@@H](C)CO)C[C@@H](C)[C@@H](CN(C)S(=O)(=O)c1cccs1)O2`, the inhibition was 3.74% (inactive).
`Cc1c(C(=O)NCC2CCCO2)sc2nc(-c3ccccc3)cn12` (stereo not drawn) was tested, and the inhibition was -9.93% (inactive).
For `c1ccc(CCc2ccccn2)cc1`, the inhibition was 9.65% (inactive).
With `COc1cccc(C#Cc2ccc3c(c2)[C@H]2[C@H](CCN2C(=O)CC2CC2)[C@H](CO)N3)c1` the inhibition was 0.183% (inactive).
With `Cc1ccc(S(=O)(=O)Nc2ccc3c(c2)C(=O)N([C@@H](C)CO)C[C@@H](C)[C@H](CN(C)Cc2ccc4c(c2)OCO4)OCCCC[C@@H](C)O3)cc1` the inhibition was 4.41% (inactive).
For `COc1ccccc1S(=O)(=O)N1C[C@@H]2N[C@H](C1)C2c1ccc(-c2cccc(C)c2)cc1` (stereo partly drawn), the inhibition was 1.28% (inactive) and 16.2% (active).
In the case of `O=C(Nc1cc(F)ccc1F)N[C@H]1CC[C@@H](CCn2cc(C3CCCC3)nn2)O[C@@H]1CO`, the inhibition is reported as -0.428% (inactive).
For `C[C@@H](O)C#Cc1cnc2c(c1)C(=O)N([C@@H](C)CO)C[C@H](C)[C@H](CN(C)C(=O)c1ccccc1F)O2`, the inhibition was 2.03% (inactive).
For `CCNC(=O)C[C@@H]1CC[C@@H]2[C@@H](COc3ccc(NC(C)=O)cc3C(=O)N2C)O1`, the inhibition was 1.4% (inactive).
`CCCNC(=O)C[C@H]1C[C@H]2c3cc(NC(=O)COC)ccc3O[C@H]2[C@H](CO)O1` was tested, and the inhibition was -2.28% (inactive).
For `O=C(C1CCC1)N1CC(=O)N2[C@H](C1)[C@@H](c1ccc(-c3ccccc3F)cc1)[C@@H]2CO`, the inhibition was 3.28% (inactive).
With `CN1c2ccc(-c3ccccc3)cc2[C@H]2[C@H](CCN2C(=O)Cc2ccccn2)[C@H]1CO` the inhibition was 21.9% (active).
For `COC1=C/C(=C/c2c(N)n3nc(CC(=O)N4CCOCC4)sc3nc2=O)C=CC1=O`, the inhibition was 15.9% (active).
For `O=C(C[C@@H]1CC[C@H]2[C@@H](COC[C@@H](O)CN2S(=O)(=O)c2cccc(Cl)c2)O1)N1CCCCC1`, the inhibition was 1.52% (inactive).
In the case of `O=C(C[C@@H]1C[C@@H]2c3cc(NC(=O)Nc4ccc(F)cc4)ccc3O[C@@H]2[C@H](CO)O1)NCC(F)(F)F`, the inhibition is reported as -3.74% (inactive).
With `COC(OC)c1ccnc(SCc2ccccc2Cl)n1` the inhibition was 65.6% (active).
With `C[C@H]1CN([C@@H](C)CO)C(=O)c2cccc(NS(=O)(=O)c3cccs3)c2O[C@H]1CN(C)Cc1ccc(C(=O)Nc2ccccc2N)cc1` the inhibition was 5.63% (inactive).
For `COc1ccccc1-c1nnc(NC(=O)c2ccc3ncsc3c2)o1`, the inhibition was 20.5% (active).
For `CN1C(=O)c2cc(NC(=O)C3CCOCC3)ccc2OC[C@@H]2O[C@H](CC(=O)NCc3ccccc3F)CC[C@H]21`, the inhibition was -13.7% (inactive).
`C[C@@H]1CN([C@@H](C)CO)C(=O)c2cccc(NC(=O)CCCCCC(=O)Nc3ccccc3N)c2O[C@H]1CN(C)C(=O)Nc1ccccc1` was tested, and the inhibition was -0.269% (inactive).
In the case of `COc1cc(C)c(CN2CCN(C(=O)CCC(=O)c3ccc(C)s3)CC2)cc1OC`, the inhibition is reported as 19.2% (active).
`CCOC(=O)Cc1ncccc1C(=O)Nc1ccc(OC)cc1` was tested, and the inhibition was 15.7% (active).
`O=C(Cc1ccccc1)N[C@H]1C=C[C@H](CC(=O)N2CCCCC2)O[C@@H]1CO` was tested, and the inhibition was 1.42% (inactive).
For `Cn1cnc(S(=O)(=O)N2C[C@H](O)COC[C@@H]3O[C@H](CC(=O)NC4Cc5ccccc5C4)CC[C@H]32)c1`, the inhibition was 1.91% (inactive).
In the case of `O=C(Nc1ccccc1F)N1C[C@@H]2[C@H](c3ccccc31)[C@@H](CO)N2C(=O)Nc1ccccc1`, the inhibition is reported as -0.735% (inactive).
For `O=C(C1CCCCC1)N1C[C@@H]2N[C@H](C1)C2c1ccc(-c2cccc(F)c2)cc1` (stereo partly drawn), the inhibition was 1.22% (inactive) and 3.71% (inactive).
`COc1ccccc1CNC(=O)C[C@H]1C[C@@H]2c3cc(NC(=O)Nc4ccccc4F)ccc3O[C@@H]2[C@H](CO)O1` was tested, and the inhibition was -5.72% (inactive).
`Cc1noc(C)c1S(=O)(=O)N(C)C[C@@H]1Oc2ccc(NC(=O)C3CC3)cc2CC(=O)N([C@@H](C)CO)C[C@@H]1C` was tested, and the inhibition was 1.59% (inactive).
With `C[C@@H]1CN([C@H](C)CO)S(=O)(=O)c2ccc(/C=C/c3ccccc3)cc2O[C@@H]1CN(C)Cc1ccccc1` the inhibition was 23.2% (active).
In the case of `COc1cc(C2C(C(=O)c3ccco3)=C(O)C(=O)N2c2cc(C)on2)ccc1OCc1ccccc1` (stereo not drawn), the inhibition is reported as -4.04% (inactive).
In the case of `CCOC(=O)c1ccc(Nc2cc3ccccc3c(=O)[nH]2)cc1`, the inhibition is reported as -0.372% (inactive).
`Cc1noc(C)c1NC(=O)N(C)C[C@@H]1Oc2cc(Br)ccc2S(=O)(=O)N([C@@H](C)CO)C[C@H]1C` was tested, and the inhibition was -3.62% (inactive) and 22.1% (active).
In the case of `CCCNC(=O)Nc1ccc2c(c1)C(=O)N(C)C[C@H](OC)[C@H](C)CN(Cc1cccnc1)[C@@H](C)CO2`, the inhibition is reported as 0.086% (inactive).
For `CCOC(=O)[C@]12CCCC=C1N(CCC1=CCCCC1)C(=O)[C@H](CC(=O)N1CCN(C(=O)c3ccco3)CC1)C2`, the inhibition was 16.3% (active).
For `CCC(=O)N(C)C[C@H]1Oc2cc(C#CCC(C)C)ccc2S(=O)(=O)N([C@H](C)CO)C[C@H]1C`, the inhibition was 0.389% (inactive).
In the case of `C[C@@H]1CN([C@@H](C)CO)C(=O)Cc2cc(NC(=O)Nc3cccc4ccccc34)ccc2O[C@H]1CN(C)CC1CCCCC1`, the inhibition is reported as -4.93% (inactive).
For `CCOC(=O)c1cnc2nc(SCc3ccccc3Cl)[nH]n2c1=O`, the inhibition was -0.638% (inactive).
`CC=Cc1ccc2n(c1=O)C[C@@H]1[C@@H](CO)[C@H](C(=O)N3CCCCC3)[C@H]2N1C(=O)C1CCC1` (mixture of isomers) was tested, and the inhibition was -13.5% (inactive).
For `COc1ccc(S(=O)(=O)Nc2ccc3c(c2)C(=O)N([C@@H](C)CO)C[C@H](C)[C@@H](CN(C)S(=O)(=O)c2ccc(F)cc2)OCCCC[C@H](C)O3)cc1`, the inhibition was 3.5% (inactive).
In the case of `C[C@@H]1CN([C@@H](C)CO)S(=O)(=O)c2ccc(-c3cccnc3)cc2O[C@H]1CN(C)CC1CCOCC1`, the inhibition is reported as 1.51% (inactive).
With `CCOC(=O)[C@]12CCCC=C1N(CCC1=CCCCC1)C(=O)[C@H](CC(=O)N1CCCCC1)C2` the inhibition was -0.497% (inactive).
`CCNC(=O)[C@@H]1[C@@H](CO)[C@@H]2Cn3c(ccc(C4=CCCC4)c3=O)[C@H]1N2Cc1ccccc1` was tested, and the inhibition was -12.8% (inactive).
With `Cc1noc(C)c1NC(=O)Nc1ccc2c(c1)C(=O)N([C@@H](C)CO)C[C@@H](C)[C@H](CN(C)C)O2` the inhibition was -1.93% (inactive).
`N#Cc1ccc(-c2ccc(C3[C@@H]4CN(S(=O)(=O)c5ccccc5F)C[C@H]3N4)cc2)cc1` (stereo partly drawn) was tested, and the inhibition was -1.48% (inactive) and -0.825% (inactive).
With `COc1ccc2c3c(n(C)c2c1)[C@@H](CO)N(C(=O)CN1CCOCC1)CC31CCN(C(=O)C2CC2)CC1` the inhibition was -4.96% (inactive).
`Cn1nnnc1SCC(=O)Nc1sccc1C(N)=O` was tested, and the inhibition was -1.15% (inactive).
With `COc1ccccc1NC(=O)N(C)C[C@H]1Oc2cc(Br)ccc2S(=O)(=O)N([C@H](C)CO)C[C@@H]1C` the inhibition was -3.29% (inactive) and -0.792% (inactive).
For `C[C@@H]1CN([C@H](C)CO)S(=O)(=O)c2ccc(C#CCC3CCCC3)cc2O[C@H]1CN(C)Cc1ccc(C(=O)O)cc1`, the inhibition was 15.8% (active).
With `N#Cc1c(C(F)(F)F)cc(-c2cccs2)nc1N1CCCCC1` the inhibition was 5.73% (inactive).
`C[C@@H]1CN([C@H](C)CO)C(=O)c2cccc(NC(=O)CCCCCC(=O)Nc3ccccc3N)c2O[C@H]1CN(C)Cc1ccc(Oc2ccccc2)cc1` was tested, and the inhibition was 28.2% (active).
For `CO[C@@H]1CN(C)C(=O)c2cc(NS(=O)(=O)CC(F)(F)F)ccc2OC[C@H](C)N(Cc2ccccn2)C[C@@H]1C`, the inhibition was 2.12% (inactive).
`C[C@H](CO)N1C[C@H](C)[C@H](CN(C)CC2CCCCC2)OCCCC[C@H](C)Oc2ccc(NC(=O)c3ccncc3)cc2C1=O` was tested, and the inhibition was 2.1% (inactive).
`CN(C)CC(=O)N[C@H]1CC[C@H](CCNC(=O)Nc2ccc(F)cc2)O[C@H]1CO` was tested, and the inhibition was -1.16% (inactive).
For `O=C(C[C@@H]1CC[C@@H]2[C@H](COC[C@@H](O)CN2Cc2ccc(F)cc2)O1)NCc1ccncn1`, the inhibition was 2.45% (inactive).
For `CO[C@@H]1CN(C)C(=O)c2cc(NS(C)(=O)=O)ccc2OC[C@H](C)N(C(=O)C2CC2)C[C@@H]1C`, the inhibition was 1.74% (inactive).
`C[C@@H]1CN([C@H](C)CO)C(=O)c2cc(NC(=O)C3CC3)ccc2O[C@@H]1CN(C)C` was tested, and the inhibition was -4.11% (inactive).
For `O=C(C[C@@H]1CC[C@@H]2[C@H](COC[C@H](O)CN2S(=O)(=O)c2ccccc2)O1)N[C@H]1CCN(Cc2ccccc2)C1`, the inhibition was -3.32% (inactive).
`CC(C)CC#Cc1cnc2c(c1)C(=O)N([C@H](C)CO)C[C@H](C)[C@H](CN(C)CC1CCOCC1)O2` was tested, and the inhibition was 23% (active).
For `O=C(C[C@H]1CC[C@@H](NC(=O)Cc2cccnc2)[C@H](CO)O1)Nc1ccc(-c2ccccc2)cc1`, the inhibition was 4.12% (inactive).
